Experimental findings from PubChem BioAssay (EPA / NIEHS) are described below.

Inconclusive results are not listed. Active and inactive are the calls of the source. Rule for the calls: active = hit-call score of the fitted dose curve at least 0.9, where 1 is the maximum; inconclusive = response in the unintended direction; inactive = score below 0.9.

One may read the AC50 as the concentration at which the activity in the assay is half-maximal.

Peroxisome proliferator-activated receptor gamma (Homo sapiens), sequence (P37231 whole entry, looked up): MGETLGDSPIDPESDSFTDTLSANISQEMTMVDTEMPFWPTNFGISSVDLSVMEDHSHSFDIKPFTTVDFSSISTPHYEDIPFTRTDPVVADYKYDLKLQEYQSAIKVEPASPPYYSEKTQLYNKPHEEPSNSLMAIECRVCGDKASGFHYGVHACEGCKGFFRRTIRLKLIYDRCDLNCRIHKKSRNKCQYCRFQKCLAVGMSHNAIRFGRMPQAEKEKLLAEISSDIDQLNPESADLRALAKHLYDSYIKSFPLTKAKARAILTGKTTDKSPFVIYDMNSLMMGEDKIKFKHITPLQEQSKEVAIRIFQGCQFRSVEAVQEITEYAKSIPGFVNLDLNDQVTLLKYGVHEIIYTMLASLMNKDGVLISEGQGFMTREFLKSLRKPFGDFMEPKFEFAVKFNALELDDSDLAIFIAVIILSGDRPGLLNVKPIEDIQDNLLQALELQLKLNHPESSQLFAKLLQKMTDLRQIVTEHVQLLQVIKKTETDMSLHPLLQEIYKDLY

The target of the test is Peroxisome proliferator-activated receptor gamma (Homo sapiens) (UniProt P37231). The experiment in a line: OT_PPARg_PPARgSRC1_0480: Odyssey Thera (OT) 8-hour Protein-Complementation Assay for Peroxisome Proliferator-activated Receptor Gamma / SRC-1 Co-activator (AID 2283387).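 Note: nuclear to cytoplasmic split Venus YFP fluorescence ratio reporting PPARg SRC-1 interaction.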 In a few lines:
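Split-YFP (IFP1/IFP2) PPARg/SRC-1 reporter, HEK293T, 37 °C, 5% CO2; 8 h compound; formaldehyde fix + Draq5; high-content imaging, N/C ratio, ≥350 cells/image, positive direction vs DMSO.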
Take `CC(C)OC(=O)Nc1ccccc1`: the compound was called inactive. On the same count and under the same terms, for `CCCCCCCCSC(=O)Oc1cc(Cl)nnc1-c1ccccc1` the value was “inactive”; for `OCc1ccco1`, “inactive”; for `CCCCOCCOC(C)=O`, “inactive”.

Take `CCN1CCC2(CC1)COc1cc3c(cc12)N(C(=O)c1ccc(-c2ccc(-c4nnc(C)o4)cc2C)cc1)CC3`: the call was inactive. Still for that read-out and setting: under `Cc1ccc2ccccc2c1C` stands “inactive”; under `O=C(Nc1ccc2[nH]ccc2c1)c1cc2cc(F)ccc2n1Cc1cccc(F)c1`, “inactive”; under `C=C(C)C(=O)[O][Sn]([CH2]CCC)([CH2]CCC)[CH2]CCC`, “inactive”. Still for that read-out and setting: for `CCOP(=S)(OCC)SCSP(=S)(OCC)OCC` the value was “inactive”; for `C=CC(=O)OCCCCCC(C)C`, “inactive”; for `CC(C)(c1ccc(OCC2CO2)cc1)c1ccc(OCC2CO2)cc1` (centres undefined), “inactive”. On the same count and under the same terms, for `Cl/C=C\C[N+]12CN3CN(CN(C3)C1)C2` the value was “inactive”; for `CC(C)(OO)c1ccccc1`, “inactive”; for `Cc1ccc(N)cc1Cl`, “inactive”. As to `C1CCC(NC2CCCCC2)CC1`, the outcome was inactive. Consider `C=CC#N`, for which the compound was classed as inactive. Turning to `O=C1C(Cl)=C(Cl)C(=O)c2ccccc21`, the AC50 was 11.8 µM (active).

On to `Oc1cccc2cccnc12`, for which the call was inactive. On the same count and under the same terms, under `C[C@H]1CCCC(=O)CCC/C=C/c2cc(O)cc(O)c2C(=O)O1` stands “inactive”; under `[O-][Cl+2]([O-])O`, “inactive”; under `CC(C)C1CCC(Cc2ccc(Cl)cc2)C1(O)Cn1cncn1` (centres undefined), “inactive”.

With `CC(C)(c1ccccc1)c1ccc(O)c(C(C)(C)c2ccccc2)c1`, the compound was classed as inactive. In the case of `C[C@@H]1C[C@@H]([C@H](O)CC2CC(=O)NC(=O)C2)C(=O)[C@@H](C)C1`, the compound was called inactive. Still for that read-out and setting: under `Cc1ccccc1C(=O)Nc1cccc(OC(C)C)c1` stands “inactive”.
